LASV entry inh – qHTS for Inhibitors of binding or entry into cells for Lassa Virus; Potency, µM (top dose mostly 49.2 µM), inactives show at the highest dose activity change, negative = inhibition, usual class: inhibitors; hit rate 4.1% among 18,000; Lassa virus pseudotyped entry inhibition, cell-based qHTS
MARV entry inh – qHTS for Inhibitors of binding or entry into cells for Marburg Virus. Potency, µM (highest dose often 49.2 µM), without a hit: at the top dose activity change, negative = inhibition, most hits filed as inhibitors. Marburg virus pseudotype entry/binding inhibition, cell-based. hit rate 6.5% among 18,000
Numbers without * were called inactive; ? = inconclusive; . = no result given; ! = not active in a repeat; [ ] = dose if it differs, or a comment. Shown are actives, neighbours in structure and some others; about 7.1% of the full set was active somewhere. Calls follow the shape of the full dose curve; tested in HEK293 cells. % is scaled to controls: 0 for no effect and ±100 for the full control effect; potency is read from the fitted curve at half-maximal effect.

SMILES | LASV entry inh | MARV entry inh
CCCCCC(=O)O[C@]1(C(C)=O)CC[C@H]2[C@@H]3CCC4=CC(=O)CC[C@]4(C)[C@H]3CC[C@@]21C | 32µM* | ?
Clc1cccc(Nc2nnc(-c3ccccc3)c3ccccc23)c1 | 3.5µM* | 7.1µM*!
O=C(O)c1[nH]n(-c2ccc(S(=O)(=O)O)cc2)c(=O)c1N=Nc1ccc(S(=O)(=O)O)cc1 | 4µM* | ?
CN[C@@H](C)Cc1ccccc1 | -9%[107 µM] | 1%[107 µM]
O=C(O)C1Cc2c([nH]c3ccccc23)C(c2coc3ccccc3c2=O)N1 (centres undefined) | -7% | 24%
CC1(C)OC[C@@H]2O[C@@]3(C(=O)O)OC(C)(C)O[C@H]3[C@@H]2O1 | -2% | 11%
CCCCOc1ccc(C(=O)CCN2CCCCC2)cc1 | -9% | ?
CCC(C)C1/C=C\CCCC(=O)N1Cc1ccc(C)cc1 (centres undefined) | -20% | -15%
CC1CCC2C(C)C(=O)OC3OC4(C)CCC1C32OO4 (centres undefined) | ? | -7%
NC(=O)NO | -6% | 12%
CC(C)NC[C@@H](O)COc1cccc2ccccc12 | -13% | ?
CC[C@@H](C)CCCCC(=O)N[C@@H](CCNCS(=O)(=O)O)C(=O)N[C@H](C(=O)N[C@@H](CCNCS(=O)(=O)O)C(=O)N[C@H]1CCNC(=O)[C@H]([C@@H](C)O)NC(=O)[C@H](CCNCS(=O)(=O)O)NC(=O)[C@H](CCNCS(=O)(=O)O)NC(=O)[C@H](CC(C)C)NC(=O)[C@@H](CC(C)C)NC(=O)[C@H](CCNCS(=O)(=O)O)NC1=O)[C@@H](C)O | -12% | ?
COCC1CN(CCc2ccc(F)cc2)[S+](=O)([O-])c2c(OCCN3C(=O)[C@H]4[C@H](C3=O)[C@H]3C=C[C@@H]4C3)cccc2O1 (some centres undefined) | -10% | -18%
CN1CCN(c2nc3cc(C(F)(F)F)ccc3n3cccc23)CC1 | -22% | 28µM*!
O=C(O)c1ccccc1Nc1ccc(CCc2ccc(Cl)c(Cl)c2)cc1 | -23% | -28%
FC(F)(F)c1cccc(Nc2nccc(-c3cnn4nc(-c5ccccc5)ccc34)n2)c1 | . | 20µM*
CCOC(=O)NN=C1C[C@@H](O)[C@@H](O)[C@@H]2[C@H]3C(=O)N(CC)C(=O)[C@@H]3CC[C@@H]12 | 6%[8.59 µM] | 8%[8.59 µM]
COc1ccc(-c2cc(=O)c3ccc(F)cc3[nH]2)cc1 | -11% | 3%
CC1CCC2C(C)C3C(CC4[C@@H]5CC=C6C[C@@H](O)CC[C@]6(C)C5CC[C@]34C)N2C1 (some centres undefined) | 2% | -13%
CNCCC=C1c2ccccc2C=Cc2ccccc21 | ? | 5µM*
COC(=O)[C@H](COC(C)(C)C)NC(=O)O[C@@H]1C(=O)c2ccc(OC)cc2O[C@H]1c1ccc2c(c1)OCO2 | -1% | ?
COc1ccc(NC(=O)C[C@@H]2C(=O)N(Cc3ccccc3)CC2(C)C)cc1 | 8% | 17%
O[C@H](CCCN1CCN(c2ncc(F)cn2)CC1)c1ccc(F)cc1 | 0% | -26%
CNCC[C@H](Oc1cccc2ccccc12)c1cccs1 | 22µM* | 7.9µM*
Nc1ccc2oc(-c3ccccc3Cl)cc(=O)c2c1O | 43% | 61%
SMILES | LASV entry inh | MARV entry inh
C=C[C@H]1CCC=C2C(=O)CCC[C@H]21 | -23%[8.59 µM] | -30%[8.59 µM]
CC(C)(C)c1ccc([C@@H](O)CCCN2CCC(C(O)(c3ccccc3)c3ccccc3)CC2)cc1 | 6.3µM* | ?
CC(C)C[C@H]1C(=O)N2CCCC2[C@]2(O)O[C@](NC(=O)[C@@H]3C=C4c5cccc6[nH]cc(c56)CC4N(C)C3)(C(C)C)C(=O)N12 (some centres undefined) | -2% | ?
CC(C)(C)NCC(O)c1ccc(O)c(CO)c1 (centres undefined) | -4% | 13%
COc1cccc2c1C(=O)c1c(O)c3c(c(O)c1C2=O)C[C@@](O)(C(=O)CO)C[C@@H]3OC1C[C@@H](N)[C@H](O)[C@H](C)O1 (some centres undefined) | ? | 0.89µM*
CCCC1O[C@@H]2C[C@H]3[C@@H]4CCC5=CC(=O)C=C[C@]5(C)[C@H]4[C@@H](O)C[C@]3(C)[C@]2(C(=O)CO)O1 (some centres undefined) | 3%[17.8 µM] | -28%
CCCCN1CC(COCc2ccccc2)Oc2cccc(N3CCCC3)c2S1(=O)=O (centres undefined) | -38% | -12%
CN1CCC(=C2c3ccccc3CCc3cccnc32)CC1 | -5% | -25%
N#Cc1ccc2c(c1)N(CCCN1CCC(O)CC1)c1ccccc1S2 | -9% | 20µM*
CC[C@H](C)[C@H](NC(=O)[C@H](CCCNC(=N)N)NC(=O)[C@@H]1CCCN1C(=O)[C@H](Cc1ccccc1)NC(=O)[C@H](Cc1cnc[nH]1)NC(=O)[C@H](CCCNC(=N)N)NC(=O)[C@@H](NC(=O)[C@H](C)NC(=O)[C@H](CCC(=O)O)NC(=O)[C@H](CC(N)=O)NC(=O)[C@@H](N)CCCCN)C(C)C)C(=O)N[C@@H](Cc1c[nH]c2ccccc12)C(=O)N[C@@H](CC(C)C)C(=O)O | -3% | 3%
COc1cc(OC)c2c(-c3ccccc3)cc(=O)oc2c1C(CCN1CCOCC1)c1ccc(N(C)C)cc1 (centres undefined) | ? | 10µM*
c1cncc(OC2CCN(Cc3ccc4c(c3)CN(Cc3ccc5c(c3)CCO5)CCO4)CC2)c1 | -11% | ?

Screens (PubChem BioAssay)
